Molecules are shown by their SMILES. Activity calls are given as the source filed them.

The test system of test [1] is Plasmodium falciparum Sir2 (PF13_0152, Sir2A). The test can be described thus: Plasmodium falciparum Sir2A binding compounds – biochemical, small-molecule microarray, 635 nm fluorescence, primary screen (AID 1098).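 Further: score merges spot fluorescence intensity with its signal-to-noise ratio.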 To be noted: fluorescence 635 nm, higher = more signal.
Test [2] is described as follows: probe aDKK1 binding to arrayed compounds – biochemical, biotinylated probe, 635/667 nm fluorescence, primary screen (AID 1099).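 Further: score merges 667nm spot fluorescence with signal to noise across triplicate slides; reference of the scale not given here.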 To be noted: small-molecule microarray, higher = more signal.
A short description of test [3]: probe aCHRDL2 binding to arrayed compounds – biochemical, biotinylated probe, 635/667 nm fluorescence, primary screen (AID 1100). To be noted: small-molecule microarray, higher = more signal.
A short description of test [4]: change in splice reporter luminescence, either direction, cell-based, HEK293, spliceosome inhibition project, primary screen (AID 1101).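 Further: HEK293 cells carrying a splicing-competent luciferase reporter gene; test concentration not given here.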 To be noted: HEK293 splicing luciferase reporter, 24 h, higher = more signal, called active from +8 up or from −8 down. Background: In a reporter assay the amount or activity of a reporter protein is the signal.
For test [5], the target named is Fibroblast growth factor 10 (Homo sapiens) (UniProt O15520). The test is described as follows: compounds binding fibroblast growth factor 10 – biochemical, small-molecule microarray, 635 nm fluorescence, primary screen (AID 1102). To be noted: FGF10 binding, fluorescence 635 nm, higher = more signal.
Sequence of Fibroblast growth factor 10 (Homo sapiens) (O15520 whole entry, looked up): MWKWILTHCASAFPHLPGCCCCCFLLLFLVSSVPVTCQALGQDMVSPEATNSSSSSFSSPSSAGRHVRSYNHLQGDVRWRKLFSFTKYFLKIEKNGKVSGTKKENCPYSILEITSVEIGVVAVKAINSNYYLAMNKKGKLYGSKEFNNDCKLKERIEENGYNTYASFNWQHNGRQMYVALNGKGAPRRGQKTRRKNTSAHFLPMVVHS
In test [6] the test system is glycogen synthase kinase-3 (GSK3A per assay name; protocol says GSK3B). The test is described as follows: compounds binding glycogen synthase kinase-3 – biochemical, small-molecule microarray, 635 nm fluorescence, GSK3A, primary screen (AID 1103). Further: the record names both GSK3A and GSK3B. To be noted: fluorescence 635 nm, higher = more signal.
For test [7], the target named is Epidermal growth factor receptor (Homo sapiens) (UniProt P00533). The test is described as follows: compounds binding epidermal growth factor receptor – biochemical, small-molecule microarray, 635 nm fluorescence, primary screen (AID 1104).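 Further: score merges 667 nm emission intensity with spot signal to noise over triplicate slides.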 The settings on record: EGFR binding, higher = more signal.
Sequence of Epidermal growth factor receptor (Homo sapiens) (P00533 whole entry, looked up): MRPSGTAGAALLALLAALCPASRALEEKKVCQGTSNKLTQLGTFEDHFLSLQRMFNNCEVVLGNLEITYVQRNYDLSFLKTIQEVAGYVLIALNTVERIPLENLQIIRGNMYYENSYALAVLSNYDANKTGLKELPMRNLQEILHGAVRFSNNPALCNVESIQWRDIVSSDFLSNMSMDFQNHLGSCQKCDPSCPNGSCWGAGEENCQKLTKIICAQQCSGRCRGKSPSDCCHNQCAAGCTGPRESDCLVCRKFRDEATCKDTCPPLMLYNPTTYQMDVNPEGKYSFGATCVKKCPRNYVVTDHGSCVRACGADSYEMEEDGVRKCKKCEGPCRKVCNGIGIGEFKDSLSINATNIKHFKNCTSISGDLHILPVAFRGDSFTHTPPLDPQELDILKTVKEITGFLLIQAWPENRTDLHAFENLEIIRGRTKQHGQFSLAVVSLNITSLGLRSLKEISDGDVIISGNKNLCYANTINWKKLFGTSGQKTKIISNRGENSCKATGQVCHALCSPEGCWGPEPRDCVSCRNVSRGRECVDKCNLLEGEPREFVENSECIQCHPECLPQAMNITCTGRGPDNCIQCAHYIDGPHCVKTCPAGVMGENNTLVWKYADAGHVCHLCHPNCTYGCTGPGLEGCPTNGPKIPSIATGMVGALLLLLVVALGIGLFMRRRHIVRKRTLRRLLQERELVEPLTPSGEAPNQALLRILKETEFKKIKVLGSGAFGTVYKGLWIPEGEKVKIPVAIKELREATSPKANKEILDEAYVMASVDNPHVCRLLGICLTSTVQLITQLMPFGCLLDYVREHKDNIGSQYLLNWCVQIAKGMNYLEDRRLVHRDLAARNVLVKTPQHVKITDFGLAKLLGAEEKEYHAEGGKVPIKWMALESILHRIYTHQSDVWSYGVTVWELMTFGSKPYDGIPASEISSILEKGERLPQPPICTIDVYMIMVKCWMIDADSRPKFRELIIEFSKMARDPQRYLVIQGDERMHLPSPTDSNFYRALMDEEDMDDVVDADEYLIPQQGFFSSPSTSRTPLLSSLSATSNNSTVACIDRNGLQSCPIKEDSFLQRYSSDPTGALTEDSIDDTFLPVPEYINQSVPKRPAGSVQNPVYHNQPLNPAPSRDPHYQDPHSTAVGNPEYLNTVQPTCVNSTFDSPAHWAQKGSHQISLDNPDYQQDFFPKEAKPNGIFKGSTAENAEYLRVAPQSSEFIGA
Test [8] has as its target Follistatin-related protein 3 (Homo sapiens) (UniProt O95633). The test is described as follows: compounds binding follistatin-related protein 3 – biochemical, small-molecule microarray, 635 nm fluorescence, primary screen (AID 1105).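 Further: score merges emission near 667 nm and signal to noise per printed spot across three slides.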 The settings on record: FSTL3 binding, higher = more signal.
Test [9] addresses Dickkopf-related protein 1 (Homo sapiens) (UniProt O94907). The test is described as follows: small molecules binding DKK1 protein – biochemical, small-molecule microarray, 635 nm fluorescence scan, primary screen (AID 1106).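 Further: score merges emission near 667 nm with signal to noise over three replicate slides.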 To be noted: higher = more signal.
In test [10] the test system is Inhibin beta A chain (activin A). The test is described as follows: small molecules binding activin A – biochemical, small-molecule microarray, 635 nm fluorescence scan, primary screen (AID 1107).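 Further: mouse activin A protein probed at 4.33 µg/mL on printed slides; score merges bound-protein fluorescence near 667 nm with spot signal-to-noise.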 To be noted: INHBA, higher = more signal.

Sequence of Dickkopf-related protein 1 (Homo sapiens) (O94907 whole entry, looked up): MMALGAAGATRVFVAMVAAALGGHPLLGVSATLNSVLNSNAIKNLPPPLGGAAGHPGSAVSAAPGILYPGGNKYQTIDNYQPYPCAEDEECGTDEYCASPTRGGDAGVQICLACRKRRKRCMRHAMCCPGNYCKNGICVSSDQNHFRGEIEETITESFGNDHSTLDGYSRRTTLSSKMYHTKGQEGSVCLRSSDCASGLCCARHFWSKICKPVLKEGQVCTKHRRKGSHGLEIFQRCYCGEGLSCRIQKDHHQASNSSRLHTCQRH
Sequence of Follistatin-related protein 3 (Homo sapiens) (O95633 whole entry, looked up): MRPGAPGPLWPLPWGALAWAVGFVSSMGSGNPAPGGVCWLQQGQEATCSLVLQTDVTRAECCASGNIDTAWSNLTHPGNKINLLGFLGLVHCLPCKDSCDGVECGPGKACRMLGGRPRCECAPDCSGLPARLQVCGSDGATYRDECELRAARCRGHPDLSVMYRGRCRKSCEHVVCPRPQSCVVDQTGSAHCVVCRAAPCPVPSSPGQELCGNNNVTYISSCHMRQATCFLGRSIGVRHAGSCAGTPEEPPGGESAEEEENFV

Take `C=CCN1C(=O)[C@@]2(Cc3ccccc31)N=C(c1ccc(OCCCO)cc1)O[C@H]2c1ccccc1`: the composite z-score in [1] amounted to 1.16; in test [2], 1.01; in [3], 0.935; in [5], 0.583; in test [6], 1.32; in [7], 0.435. Moreover, the composite z-score in test [8] stood at 0.983; in test [9] it was 0.776; in [10], 1.13. In addition, in test [4], the z-score is -1.52 (inactive).

With `COC(=O)[C@H](Cc1ccccc1)N[C@@H](/C=C/C1CC1)[C@H](O)Cc1ccccc1`, the composite z-score in [1] is 1.02; in test [2], -0.157; in test [3], 0.442; in test [5] it was -0.865; in test [6], -0.637; in [7], -0.463. Further, the composite z-score in test [8] is -0.862; in test [9], -0.429; in test [10], 0.437. Besides, the z-score in test [4] was 0.488 (inactive).

On to `O=C1c2ccccc2[C@](Cc2ccccc2I)(C(=O)NCCN2CCOCC2)[C@H](c2ccc(CO)cc2)N1Cc1ccccc1Cl`, for which the composite z-score is 1.42 in test [1]; 0.964 in test [2]; 0.732 in test [3]; 1.15 in test [5]; 1.28 in test [6]; 0.629 in [7]. Besides, the composite z-score turned out to be 1.25 in test [8], 0.419 in test [9] and 0.605 in test [10]. Besides, the z-score in test [4] was -0.0587 (inactive).

As for `COc1ccc(-c2cc3c(c(-c4ccc(Oc5ccccc5)cc4)n2)[Si](C(C)C)(C(C)C)OC3)cn1`, the composite z-score in test [1] is -0.207; in test [2], -0.242; in [3], -0.262; in test [5], -0.0354; in [6], -0.175; in test [7], -0.0425. In addition, the composite z-score in [8] is 0.148; in [9], 0.0989; in test [10], 0.365. The z-score in [4] is 0.00906 (inactive).

`COc1ccc(CCNC(=O)[C@@H]2c3ccccc3C(=O)N(Cc3ccccc3Cl)[C@H]2c2ccc(CO)cc2)cc1`: the composite z-score in [1] was 0.489; in test [2], 0.235; in [3] it was 0.602; in [5], 0.212; in test [6], 0.412; in [7], -0.0373. In addition, the results for the composite z-score in test [8], in [9] and in test [10] were -0.182, 0.0477 and 0.674, respectively. The z-score in test [4] was -0.153 (inactive).

Consider `NC(=O)NCC#Cc1ccc2c(c1)[C@]1(C(=O)N2)[C@H](c2ccc(O)cc2)N2[C@H](c3ccccc3)[C@H](c3ccccc3)OC(=O)[C@H]2[C@@H]1C(=O)O`, for which the composite z-score in [1] was -0.0693; in [2], -0.173; in test [3] it was 0.617; in test [5], -0.114; in test [6], -0.928; in test [7] it was -0.683. Besides, the composite z-score in [8] was -0.966; in [9] it was -1.22; in [10] it was -0.203. Further, the z-score in test [4] is 0.307 (inactive).

`CC(C)C(CO)N1C(=O)[C@@H]2C3C(=O)OCCC/C=C\[C@H]3OC23C=CCN(CCN2CCOCC2)C(=O)[C@@H]13` (stereo not given in full): the composite z-score in test [1] is -0.768; in test [2], -0.355; in test [3], -0.45; in [5], 0.0971; in [6], 0.0585; in [7], -0.203. Further, the composite z-score in test [8] was 0.0915; in [9] it was 0.284; in test [10], 0.88. Also, in test [4], the z-score is 0.963 (inactive).

For the molecule `CN1C(=O)C2C=CC(C(O)c3ccco3)N(Nc3ccccc3)C2C1=O` (stereo not given), the composite z-score amounted to 0.307 in test [1]; 0.44 in test [2]; 0.338 in test [3]; 0.953 in test [5]; 0.386 in [6]; 0.466 in test [7]. Moreover, the figures for the composite z-score in test [8], in [9] and in test [10] were 0.523, 0.519 and 1.16, respectively. Besides, the z-score in test [4] was 0.883 (inactive).

(Values after PubChem BioAssay.)
